# Screening results from PubChem BioAssay.
# Only some compounds are listed: those with a hit (about 6.5% of all), similar ones and a draw of the others.
# Giardia killer – kills Giardia lamblia. Giardia lamblia trophozoite viability. activity change, % at 7.66 µM, hits read low. 0.15% of 340,000 active. AID 540267; in the data active = activity change below about -80%; inconclusive = between about -30% and that limit;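 note: parasites exposed to compound for two days anaerobically before the ATP read; % is set by controls: 0 for no effect and ±100 for the full control effect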
#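 Giardia lamblia trophozoites (100 cells/well) were incubated with compounds for 48 h at 37 deg C under anaerobic conditions. Viability was read as ATP content by one-step luminescence after 15-30 min at room temperature.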
# IL-1B inflam inh – blocks inflammasome-driven IL-1 beta release. THP-1 LPS/ATP IL-1B secretion, AlphaLISA, 16 h; active compounds read low. AID 743279. activity change, % at 57.5 µM. 4.7% of 360,000 active; in the data active = activity change below about -50%; inconclusive = mostly about -30% to -49%; note: % is set by controls: 0 for no effect and ±100 for the full control effect
#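 THP-1 cells pretreated 1 hr with compounds (up to 57.5 uM final), then stimulated with LPS (250 ng/mL final) plus ATP (1.25 mM final); secreted IL-1B measured by AlphaLISA after 16 hr, decreased signal indicating inhibition.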
# HepG2 tox – kills HepG2 cells in TGF-b inhibitor counter-screen; HepG2 CAGA-GFP viability, ATP luminescence, 18 h; Potency, µM (top dose mostly 46.1 µM), for inactives: top-dose activity change, negative = cytotoxicity, hits mostly cytotoxic; 0.76% of 410,000 active; AID 588856; note: potency is the fitted concentration of half-maximal effect
#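 CellTiter-Glo luminescence gave cytotoxicity after 18 hours at 37 degrees C. The cells were HepG2 CAGA-GFP in 1% FBS DMEM, stimulated with 500 pg/mL TGF-beta after compound addition. %Activity was normalised to no-cell wells (complete cell-killing) and DMSO (no toxicity), and curves were fitted and classified.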
# HT1080NT lethal – kills 2HG-producing HT-1080-NT fibrosarcoma cells; HT-1080-NT fibrosarcoma viability, CellTiter-Glo ATP luminescence, 48 h; Potency, µM (doses to about 46.1 µM), for inactives: at the highest dose activity, negative = less viability, hits mostly cytotoxic; 1.6% of 360,000 active; AID 686970;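 note: NT is the 2HG producing partner of a matched IDH1 knockdown line; potency is the fitted concentration of half-maximal effect; 0% = DMSO-treated cells and -100% = media-only wells without cells; nearly all actives have a fitted effect of over 55% in size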
#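 Fibrosarcoma NT cells, 750 per well in 5% FBS RPMI, were exposed to compound for 48 hours. Viability: CellTiter-Glo luminescence.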
# HT1080 IDH1KD tx – toxicity to HT-1080 IDH1 knockdown cells (counter line); HT-1080 IDH1 knockdown viability, ATP luminescence, 48 h; Potency, µM (doses to about 46.1 µM), for the others: at the highest dose activity, negative = toxicity, actives largely listed as cytotoxic; 2% of 360,000 active; AID 686971;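 note: potency is the fitted concentration of half-maximal effect; 0% = DMSO wells and -100% = cell-free medium wells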
#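 In this qHTS, HT-1080 cells depleted of IDH1 are exposed for 48 h at 37 °C to compound titrations. Toxicity is scored from CellTiter-Glo luminescence, with DMSO as full viability and medium alone as none.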
# TGFb SMAD3 inh – inhibitors of TGF-b signaling; HepG2 CAGA-GFP TGF-b/SMAD3 reporter, GFP fluorescence, 18 h; TGF-beta stimulated, 500 pg/mL final; 1.2% of 410,000 active; Potency, µM (top dose mostly 46.1 µM), without a hit: at the highest dose activity, negative = inhibition, actives largely listed as inhibitors; note: potency is the fitted concentration of half-maximal effect; % is set by controls: 0 for no effect and ±100 for the full control effect; nearly all actives have a fitted effect of over 65% in size
#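 Inhibition of TGF-beta-driven CAGA-GFP reporter expression in HEPG2 cells is measured by cellular GFP fluorescence after 18 h stimulation with 500 pg/mL recombinant TGF-beta in 1% FBS medium at 37 degrees C.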
# Numbers without * were called inactive; u = inconclusive; x = no result shown; [ ] = dose if it differs, or a comment. Unless noted, calls come from the whole dose curve; as a rule, active = well fitted curve in the direction sought with a large enough effect; inconclusive = small, poorly fitted or top-dose-only effect, or another doubt; inactive = no such curve, though single readings can be large; an effect the other way counts as inactive or inconclusive.
SMILES,Giardia killer,IL-1B inflam inh,HepG2 tox,HT1080NT lethal,HT1080 IDH1KD tx,TGFb SMAD3 inh
COc1ccc(NC(=O)Nc2cccs2)cc1Cl,2,-52*,-21%,-4%,-2%,0%
O=C(Nc1ccc(N=Nc2ccccc2)c(NC(=O)C2CCCO2)c1)C1CCCO1 (stereo not given),-4,-83*,-4%,u,u,-7%
COc1ccc(OCC(O)CNC(=O)c2cccs2)cc1 (stereo not given),10,11,0%,26%,16%,6%
CC1=C(C(=O)OCC2CCCO2)C(c2ccc(Cl)c(Cl)c2)NC(=O)N1 (stereo not given),21,-50*,-10%,-4%,-1%,3%
Cc1ccc(/C=C2/NC(=O)N(Cc3ccccc3)C2=O)o1,-20,0,-47%,-1%,-4%,u
CC(Oc1ccc2ccccc2c1)C(=O)NNC(=O)Nc1ccccc1F (stereo not given),24,-50*,13%,7%,-6%,u
CCOC(=O)/C(=N/Nc1ccccc1)c1csc(Nc2ccccc2)n1,-19,-1,-89%,u,u,u
COCCCNC(=O)c1cc(-c2cccnc2)nc2ccccc12,4,26,9%,5%,1%,u
NC(=S)NNc1ccnc2cc(Cl)ccc12,-3,-3,2%,5%,22%,-3%
COc1ccc([C@H]2CC(=O)C=C(c3cccc(Br)c3)C2)cc1,u,-18,-7%,-5%,-1%,u
COc1ccc(C(=O)Nc2cc([N+](=O)[O-])ccc2N2CCCC2)cc1,3,1,-1%,-5%,-3%,0%
COc1ccc(-c2cc(C(F)(F)F)nc(SCC(=O)NCCCN3CCOCC3)n2)cc1,4,-11,-12%,-2%,-2%,-6%
Cc1cc(C)c(C)c(OC(=O)c2sc(Cl)nc2C)c1,-14,-104*,1%,-10%,-21%,0%
CC(C)CC(N)c1csc(NC(=O)C(c2ccccc2)c2ccccc2)n1 (stereo not given),x,-28,13µM*,7.3µM*,2.9µM*,u
CC(=O)c1ccc(NC(=O)CSc2nnc(-c3ccoc3C)n2Cc2ccccc2)cc1,-25,-67*,-33%,-5%,-2%,-11%
O=C(/C=C/c1ccccc1)Nc1ccc(Cl)cn1,3,0,-8%,u,4.6µM*,-21%
C(=C\c1ccccc1)/CN1CCN(C(c2ccccc2)c2ccccc2)CC1,3,16,-41%,-15%,-13%,-28%
Oc1ccc(/C=N/N2CCN(C3c4ccccc4-c4ccccc43)CC2)cc1,14,-64*,18µM*,-10%,-8%,13µM*
Cn1c(=O)c(C#N)c(-c2ccc(F)cc2)c2cc(C(=O)c3cc(Cl)cc(Cl)c3O)cnc21,12,65,-45%,u,u,18µM*
O=C(NC(=S)Nc1nc2c(s1)CCCC2)c1ccccc1,u,0,-16%,1%,0%,-2%
Cc1ccc2c(c1)C1CN(C)CCC1N2C(=O)c1cccc(S(=O)(=O)N2CC(C)CC(C)C2)c1 (stereo not given),-4,-16,5%,x,-29%,-1%
O=C(COC(=O)c1c2c(nc3ccccc13)/C(=C/c1ccco1)CC2)NC1CCCC1,-11,-61*,-2%,2%,-13%,u
O=C(Nc1nc2c(Br)cc(Br)cc2c(=O)s1)C1CCC1,u,-21,-6%,8%,1%,-1%
CN1CCN(C(=O)CCCN2C(=O)/C(=C/c3ccccc3)SC2=S)CC1,-1,-97*,-29%,u,u,u
NC1=NC[C@H](Cc2ccc(O)cc2)N1CCCCC1CCCCC1,12,-58*,-22%,-24%,-28%,u
SMILES,Giardia killer,IL-1B inflam inh,HepG2 tox,HT1080NT lethal,HT1080 IDH1KD tx,TGFb SMAD3 inh
O=C(c1ccccc1)c1ccc(Oc2ccc([N+](=O)[O-])cc2[N+](=O)[O-])cc1,-9,-95*,-12%,15µM*,12µM*,-26%
O=C(N/N=C/c1cc(Br)ccc1O)c1ccccc1Cl,-5,53,-48%,u,16µM*,u
CC1CC2(CCCC2)Nc2ccc(F)cc21 (stereo not given),-1,21,-15%,0%,-1%,0%
C/C(CC(=O)Nc1ccc([N+](=O)[O-])cc1)=N\NC(=O)c1ccccc1[N+](=O)[O-],6,17,-12%,3%,10%,6%
CCn1c(=O)n(CC(=O)N2CCN(c3ccccc3F)CC2)c(=O)c2ccccc21,-8,-11,-7%,-4%,4%[9.24 µM],-29%
Cc1ccc(S(=O)(=O)N(C)C)cc1NC(=O)COC(=O)Cc1n[nH]c(=O)c2ccccc12,2,1,-4%,-8%,-4%,3%
Cc1cccc(C)c1OC(=O)CCN1C(=O)C2C3C=CC(C4CC34)C2C1=O (stereo not given),42,19,0%,2%,15%,-16%
COc1cc2cc(-c3ccc(O)cc3O)nc(C)c2cc1OC,-30,-73*,-33%,-12%,u,-11%
CCOC(=O)Cn1cc(/C=C/[N+](=O)[O-])c2ccccc21,-8,-51*,-72%,u,u,16µM*
NNC(=O)c1cc2nc(-c3cccs3)cc(C(F)(F)F)n2n1,21,-3,-22%,-12%,-6%,-10%
Cc1cc(C)cc(OCC(=O)Nc2ccccc2N2CCCCC2)c1,-10,23,1%,12%,15%,5%
Cc1ccc(-c2cc(C(=O)NCCCN3CCOCC3)no2)cc1,28,-11,-1%,7%,-7%,-2%
CCN1CCN(C(=O)c2ccc(CS(=O)(=O)Cc3ccccc3Cl)o2)CC1,x,5,1%,-1%,6%,-7%
Cc1ccc(C(C#N)c2ccc3c(C(F)(F)F)cc(C(F)(F)F)nc3n2)cc1 (stereo not given),-12,u,-5%,12%,4%,-6%
O=C1C2CC=CCC2C(=O)N1c1ccc(NCCc2ccc(O)cc2)c([N+](=O)[O-])c1 (stereo not given),7,-83*,-41%,-29%,-26%,-13%
CC(=O)CC1OC(=O)C(Br)=C1NCc1ccccc1 (stereo not given),2,-100*,7.9µM*,3.5µM*,0.89µM*,10µM*
Cc1ccc(NNC(=S)Nc2ccc(C(C)C)cc2)c(C)c1,-9,-109*,-14%,-5%,-14%,u
COc1ccc(NC(=O)c2cc3ccccc3o/c2=N\NS(=O)(=O)c2ccc(C)cc2)cc1,-18,-1,8%,15%,13%,12%
